Test results as given in PubChem BioAssay (Tox21).
Values joined by “and” are separate entries in the source; they are usually repeats but may differ in a detail not shown here. Identical values can stand only once. Records with an inconclusive call do not appear. More than one record can exist for a structure, and the calls need not agree. Active and inactive are the calls of the source. Unless noted, the call rests on the fitted dose curve; in most records, active means well fitted curve in the direction sought with a large enough effect in the repeat runs; inconclusive means weak or mixed curves; inactive means no such curve, though single readings can be large; an effect the other way counts as inactive or inconclusive.

How the values were obtained:
[1] = system: thyroid hormone receptor (rat, GH3 cells); experiment: qHTS assay to identify small molecule agonists of the thyroid receptor (TR) signaling pathway (AID 743066; calls by dose curve)
[2] = biological target: Estrogen receptor (Homo sapiens) (UniProt P03372); experiment: qHTS assay to identify small molecule antagonists of the estrogen receptor alpha (ER-alpha) signaling pathway (AID 743069; active means well fitted curve in the direction sought with a large enough effect in the signal ratio in the repeat runs, not every such curve was filed as active; the % refers to the signal ratio)
How it was run: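 HEK293 ER-alpha-UAS-bla GripTite cells, held overnight in 2% charcoal-stripped FBS, 5,000 cells/well, preincubated 4 h, then compound plus 17beta-estradiol for 18 h at 37C. Beta-lactamase read by LiveBLAzer B/G FRET substrate, 2 h at room temperature.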

[3] = qHTS assay to identify small molecule antagonists of the estrogen receptor alpha (ER-alpha) signaling pathway - cell viability counter screen (AID 743074; calls by dose curve;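 further: HEK293 cells carrying ER-alpha-UAS-bla reporter stimulated with 17beta-estradiol; nearly all actives have a fitted effect of over 45% in size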)
[4] = biological target: Estrogen receptor (Homo sapiens) (UniProt P03372); experiment: qHTS assay to identify small molecule agonists of the estrogen receptor alpha (ER-alpha) signaling pathway (AID 743075; calls by dose curve)
[5] = biological target: Estrogen receptor (Homo sapiens) (UniProt P03372); experiment: qHTS assay to identify small molecule agonists of the estrogen receptor alpha (ER-alpha) signaling pathway using the BG1 cell line (AID 743079); further: nearly all actives have a fitted effect of over 20% in size; further: potency means the concentration at half of the fitted maximal effect
[6] = qHTS assay to identify small molecule antagonists of the estrogen receptor alpha (ER-alpha) signaling pathway using the BG1 cell line (AID 743080; calls by dose curve;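 further: BG1 cells stimulated with 17beta-estradiol alongside compound; series mostly up to about 70 µM; nearly all actives have a fitted effect of over 25% in size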)
How it was run: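 Endogenous full-length ER-alpha in BG1-Luc-4E2 cells drives a stably integrated 4×ERE luciferase gene; compounds were tested against 17beta-estradiol over 21.5 h, with luminescence and multiplexed viability fluorescence recorded.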

[7] = qHTS assay to identify small molecule antagonists of the estrogen receptor alpha (ER-alpha) signaling pathway using the BG1 cell line - cell viability counter screen (AID 743081);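 further: compound given together with 17beta-estradiol as the ER stimulus; nearly all actives have a fitted effect of over 45% in size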; further: potency means the concentration at half of the fitted maximal effect
Aromatase (Homo sapiens) = Aromatase (Homo sapiens) (UniProt P11511); experiment: qHTS assay to identify aromatase inhibitors (AID 743083); further: series mostly up to about 70 µM; nearly all actives have a fitted effect of over 55% in size
[8] = qHTS assay to identify aromatase inhibitors - cell viability counter screen (AID 743084);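 further: cells stimulated with testosterone during compound exposure; nearly all actives have a fitted effect of over 55% in size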; further: potency means the concentration at half of the fitted maximal effect
[9] = biological target: Aryl hydrocarbon receptor (Homo sapiens) (UniProt P35869); experiment: qHTS assay to identify small molecule that activate the aryl hydrocarbon receptor (AhR) signaling pathway (AID 743085); further: nearly all actives have a fitted effect of over 15% in size; further: potency means the concentration at half of the fitted maximal effect;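 on activation: HG2L7.5c1 human HepG2 liver cells with stably integrated DRE-driven firefly reporter; series mostly up to about 70 µM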
How it was run: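 A multiplexed format paired cell viability (CellTiter-Fluor fluorescence) with AhR-dependent luciferase output (ONE-Glo luminescence) in the same wells of HepG2 DRE-luc cells after 24 h compound exposure at 37C.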

[10] = qHTS assay to identify small molecule that activate the aryl hydrocarbon receptor (AhR) signaling pathway - cell viability counter screen (AID 743086);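 further: HepG2 liver cells carrying the AhR DRE luciferase reporter; series mostly up to about 70 µM; nearly all actives have a fitted effect of over 45% in size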
How it was run: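 HepG2-AhR-luc (HG2L7.5c1) cells, 4000/well, treated 24 h at 37 C with compound; viability measured as CellTiter-Fluor fluorescence after 30 min in the same wells as the luciferase read.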

[11] = biological target: Peroxisome proliferator-activated receptor gamma (Homo sapiens) (UniProt P37231); experiment: qHTS assay to identify small molecule agonists of the peroxisome proliferator-activated receptor gamma (PPARg) signaling pathway (AID 743094; active means well fitted activation curve with a large enough effect in the signal ratio in the repeat runs, not every such curve was filed as active; the % refers to the signal ratio)
How it was run: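 Compounds dissolved in DMSO were added to PPARg UAS-bla HEK293H cells for 17 h at 37C, and reporter expression was quantified by fluorescence intensity after 1 h with LiveBLAzer B/G FRET substrate.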

[12] = biological target: Peroxisome proliferator-activated receptor gamma (Homo sapiens) (UniProt P37231); experiment: qHTS assay to identify small molecule antagonists of the peroxisome proliferator-activated receptor gamma (PPARg) signaling pathway (AID 743191; calls by dose curve; further: series mostly up to about 63 µM; nearly all actives have a fitted effect of over 30% in size)
How it was run: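 GeneBLAzer PPARg UAS-bla HEK293H cells, 5 h post-plating, exposed to compounds 17 h at 37C. LiveBLAzer B/G FRET substrate added for 1 h at room temperature; beta-lactamase reporter read by fluorescence intensity.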

[13] = qHTS assay to identify small molecule antagonists of the peroxisome proliferator-activated receptor gamma (PPARg) signaling pathway - cell viability counter screen (AID 743194); further: nearly all actives have a fitted effect of over 55% in size
How it was run: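 Cytotoxicity counter screen in PPARg-bla HEK293H cells, same wells as reporter assay. Compounds plus 50 nM rosiglitazone (final) for 17 h at 37 C, then viability read by CellTiter-Glo luminescence.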

[14] = qHTS assay for small molecule agonists of the antioxidant response element (ARE) signaling pathway (AID 743202; active means well fitted activation curve with a large enough effect in the signal ratio in the repeat runs, not every such curve was filed as active; the % refers to the signal ratio; further: potency means the concentration at half of the fitted maximal effect)
How it was run: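 ARE-bla HepG2 cells (beta-lactamase reporter under the antioxidant response element), plated 5 hours, then exposed to compounds 16 hours at 37 C. LiveBLAzer B/G FRET substrate added for 2 hours at room temperature; fluorescence intensity read.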

[15] = qHTS assay for small molecule agonists of the antioxidant response element (ARE) signaling pathway - cell viability counter screen (AID 743203; calls by dose curve; further: nearly all actives have a fitted effect of over 55% in size)
How it was run: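 Following 16 hrs of compound treatment at 37C, HepG2 cells with an ARE-controlled beta-lactamase gene were lysed with CellTiter-Glo. Luminescence was read after 30 min at room temperature.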

[16] = qHTS assay for small molecule activators of the heat shock response signaling pathway - cell viability counter screen (AID 743209); further: nearly all actives have a fitted effect of over 50% in size
How it was run: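 Readout: CellTiter-Glo luminescence, 30 min at room temperature. System: HSE-bla HeLa cells, 1500/well, plated overnight. Treatment: compounds in DMSO, 5 h at 37 C.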

[17] = qHTS assay for small molecule activators of the heat shock response signaling pathway (AID 743210; active means well fitted activation curve with a large enough effect in the signal ratio in the repeat runs, with a control signal flat, not every such curve was filed as active; the % refers to the signal ratio; further: series mostly up to about 63 µM)
How it was run: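 HSE-bla HeLa cells (beta-lactamase reporter under heat shock response elements), plated overnight, then exposed to compounds 5 h at 37 C; LiveBLAzer B/G FRET substrate added, 2.5 h at room temperature, fluorescence intensity read.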

[18] = qHTS assay to identify small molecule agonists of the peroxisome proliferator-activated receptor delta (PPARd) signaling pathway - cell viability counter screen (AID 743211); further: nearly all actives have a fitted effect of over 55% in size
How it was run: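 Tox21 library compounds, delivered in DMSO, were incubated 17 h with PPARd-bla HEK293H cells; cytotoxicity was taken from CellTiter-Glo luminescence read 30 min after reagent addition.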

[19] = biological target: Peroxisome proliferator-activated receptor delta (Homo sapiens) (UniProt Q03181); experiment: qHTS assay to identify small molecule agonists of the peroxisome proliferator-activated receptor delta (PPARd) signaling pathway (AID 743212; calls by dose curve)
How it was run: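 GeneBLAzer UAS-bla HEK293H cells carrying a PPARδ construct were exposed to compounds at 37 °C. Beta-lactamase activity was read by FRET fluorescence after 2 h at room temperature with LiveBLAzer B/G substrate.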

Measured: Potency

Peroxisome proliferator-activated receptor delta (Homo sapiens), sequence (Q03181 whole entry, looked up): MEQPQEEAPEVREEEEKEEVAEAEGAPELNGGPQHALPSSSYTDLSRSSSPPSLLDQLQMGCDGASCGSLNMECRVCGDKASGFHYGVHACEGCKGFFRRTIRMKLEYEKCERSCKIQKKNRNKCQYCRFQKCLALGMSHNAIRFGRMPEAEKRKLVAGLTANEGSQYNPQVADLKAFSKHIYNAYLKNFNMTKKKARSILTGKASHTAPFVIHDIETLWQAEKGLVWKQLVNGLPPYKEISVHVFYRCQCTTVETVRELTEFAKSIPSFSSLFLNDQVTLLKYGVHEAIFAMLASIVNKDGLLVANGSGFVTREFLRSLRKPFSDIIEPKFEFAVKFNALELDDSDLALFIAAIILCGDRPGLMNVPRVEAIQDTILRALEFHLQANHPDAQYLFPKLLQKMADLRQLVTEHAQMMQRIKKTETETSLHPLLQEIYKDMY
Aromatase (Homo sapiens), sequence (P11511 whole entry, looked up): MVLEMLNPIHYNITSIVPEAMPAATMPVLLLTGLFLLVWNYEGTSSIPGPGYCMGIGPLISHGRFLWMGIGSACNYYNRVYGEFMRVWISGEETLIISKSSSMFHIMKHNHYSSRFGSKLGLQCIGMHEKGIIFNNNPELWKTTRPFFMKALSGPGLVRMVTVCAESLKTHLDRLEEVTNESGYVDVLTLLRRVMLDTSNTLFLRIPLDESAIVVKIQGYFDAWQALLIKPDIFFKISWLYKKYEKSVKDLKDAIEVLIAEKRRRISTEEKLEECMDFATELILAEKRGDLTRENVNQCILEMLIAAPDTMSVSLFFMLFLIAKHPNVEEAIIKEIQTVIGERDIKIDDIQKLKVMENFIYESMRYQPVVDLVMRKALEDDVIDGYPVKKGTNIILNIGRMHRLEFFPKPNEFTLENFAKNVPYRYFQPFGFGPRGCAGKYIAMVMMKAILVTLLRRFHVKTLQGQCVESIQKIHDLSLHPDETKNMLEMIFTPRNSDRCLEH
Aryl hydrocarbon receptor (Homo sapiens), sequence (P35869 whole entry, looked up): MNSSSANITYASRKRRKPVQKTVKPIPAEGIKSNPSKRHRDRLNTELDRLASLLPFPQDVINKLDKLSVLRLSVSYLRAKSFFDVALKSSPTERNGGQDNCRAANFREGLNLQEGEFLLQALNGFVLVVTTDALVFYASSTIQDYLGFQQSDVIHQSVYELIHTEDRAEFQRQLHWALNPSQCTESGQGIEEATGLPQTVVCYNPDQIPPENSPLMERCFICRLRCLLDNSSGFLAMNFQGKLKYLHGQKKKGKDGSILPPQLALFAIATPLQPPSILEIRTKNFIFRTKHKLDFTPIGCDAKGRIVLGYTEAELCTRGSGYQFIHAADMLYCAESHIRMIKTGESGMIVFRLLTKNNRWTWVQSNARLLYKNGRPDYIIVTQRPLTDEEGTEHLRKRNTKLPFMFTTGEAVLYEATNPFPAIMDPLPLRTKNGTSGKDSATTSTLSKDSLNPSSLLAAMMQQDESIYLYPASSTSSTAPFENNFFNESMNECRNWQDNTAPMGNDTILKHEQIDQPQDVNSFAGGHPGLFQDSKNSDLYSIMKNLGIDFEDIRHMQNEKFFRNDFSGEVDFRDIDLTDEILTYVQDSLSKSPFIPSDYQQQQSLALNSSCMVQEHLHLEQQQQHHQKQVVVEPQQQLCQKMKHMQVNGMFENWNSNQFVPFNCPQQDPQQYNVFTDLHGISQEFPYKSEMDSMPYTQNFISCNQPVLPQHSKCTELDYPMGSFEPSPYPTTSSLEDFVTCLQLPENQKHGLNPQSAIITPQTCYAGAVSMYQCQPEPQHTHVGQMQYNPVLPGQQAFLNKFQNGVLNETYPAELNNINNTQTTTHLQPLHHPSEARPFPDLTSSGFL
Estrogen receptor (Homo sapiens), sequence (P03372 whole entry, looked up): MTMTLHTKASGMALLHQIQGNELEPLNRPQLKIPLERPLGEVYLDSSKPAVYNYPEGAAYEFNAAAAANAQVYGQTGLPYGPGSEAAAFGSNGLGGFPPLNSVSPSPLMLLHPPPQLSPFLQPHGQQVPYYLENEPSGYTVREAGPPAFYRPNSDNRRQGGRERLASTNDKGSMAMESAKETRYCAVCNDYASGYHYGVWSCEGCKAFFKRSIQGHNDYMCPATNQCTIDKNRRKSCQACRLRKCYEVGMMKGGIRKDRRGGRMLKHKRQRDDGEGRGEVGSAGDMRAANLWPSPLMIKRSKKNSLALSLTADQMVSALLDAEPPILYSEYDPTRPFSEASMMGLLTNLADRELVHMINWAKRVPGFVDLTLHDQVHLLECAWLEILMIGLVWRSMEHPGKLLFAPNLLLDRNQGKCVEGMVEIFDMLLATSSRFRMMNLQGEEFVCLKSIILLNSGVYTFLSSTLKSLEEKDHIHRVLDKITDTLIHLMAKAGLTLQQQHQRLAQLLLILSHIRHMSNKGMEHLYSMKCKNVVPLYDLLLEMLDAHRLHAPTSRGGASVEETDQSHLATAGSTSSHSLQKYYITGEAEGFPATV
Peroxisome proliferator-activated receptor gamma (Homo sapiens), sequence (P37231 whole entry, looked up): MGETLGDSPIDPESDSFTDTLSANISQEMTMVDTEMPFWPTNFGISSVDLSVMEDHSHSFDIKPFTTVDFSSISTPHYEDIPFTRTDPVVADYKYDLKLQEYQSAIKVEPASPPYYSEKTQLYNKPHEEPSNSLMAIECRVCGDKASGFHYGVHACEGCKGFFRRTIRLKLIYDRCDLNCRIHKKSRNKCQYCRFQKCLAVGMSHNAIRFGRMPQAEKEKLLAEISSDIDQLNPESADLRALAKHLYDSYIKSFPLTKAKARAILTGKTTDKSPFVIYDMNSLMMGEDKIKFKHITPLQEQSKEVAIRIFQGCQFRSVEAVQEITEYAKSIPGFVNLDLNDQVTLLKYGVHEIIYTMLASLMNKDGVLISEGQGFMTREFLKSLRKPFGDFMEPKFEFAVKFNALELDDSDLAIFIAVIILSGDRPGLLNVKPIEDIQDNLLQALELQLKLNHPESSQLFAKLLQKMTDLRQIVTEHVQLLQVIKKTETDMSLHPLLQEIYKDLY

C=CC(=O)OCCCCCCCC(C)C
inactive: [1] | [2] | [3] | [4] | [5] | [6] | [7] | Aromatase (Homo sapiens) | [8] | [9] | [10] | [11] | [12] | [13] | [14] | [15] | [16] | [17] | [18] | [19]

O=[N+]([O-])C(CO)(CO)CO
active: [14] 33.9 µM and 21.7 µM
inactive: [1] | [2] | [3] | [4] | [5] | [6] | [7] | Aromatase (Homo sapiens) | [8] | [9] | [10] | [11] | [12] | [13] | [15] | [16] | [17] | [18] | [19]

Cc1ccc(C)c(C)c1
inactive: [1] | [2] | [3] | [4] | [5] | [6] | [7] | Aromatase (Homo sapiens) | [8] | [9] | [10] | [11] | [13] | [14] | [15] | [16] | [17] | [18] | [19]

COCC(=O)O
inactive: [1] | [2] | [3] | [4] | [5] | [6] | [7] | Aromatase (Homo sapiens) | [8] | [9] | [10] | [11] | [12] | [13] | [14] | [15] | [16] | [17] | [18] | [19]

CCCCC(CC)COC(=O)/C=C\C(=O)OCC(CC)CCCC (configuration not stated)
inactive: [1] | [3] | [7] | Aromatase (Homo sapiens) | [8] | [9] | [10] | [11] | [12] | [13] | [15] | [16] | [18] | [19]

CC(C)(C)C1CCC(O)CC1 (configuration not stated)
inactive: [1] | [2] | [3] | [4] | [5] | [6] | [7] | Aromatase (Homo sapiens) | [8] | [10] | [11] | [12] | [13] | [14] | [15] | [16] | [17] | [18] | [19]

Oc1ccc2ccccc2c1N=Nc1ccccc1
active: [5] 19.3 µM and 30.6 µM | [8] 30.6 µM and 24.3 µM | [9] 3.06 µM
inactive and 34.4 µM (active): [7]
inactive: [1] | [2] | [3] | [4] | Aromatase (Homo sapiens) | [11] | [13] | [15] | [16] | [17] | [18]
